Shn3 inh set2: reduces Shn3 3'UTR luciferase signal in osteoblasts; Clone20 osteoblast Shn3 3'UTR firefly luciferase, 24 h; inhibition, % at 12.5 µM; 0.52% of 360,000 active; AID 588674;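 active means mean inhibition of at least 75% with every replicate also reaching 75%; inconclusive means mean inhibition at least 75% but some replicate below; inactive means mean inhibition below 75%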;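 further: 0% = median of neutral control wells and 100% = pilot-screen positive control compound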
PAX8 inh HTS: PAX8 transcriptional activity inhibition; RMG-I TPO-luciferase reporter, SteadyGlo, 24 h; inhibition, % at 12.6 µM; 1.2% of 360,000 active;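 active means mean replicate inhibition at least 60% with every replicate also reaching 60%; inconclusive means only one of the two criteria is met; inactive means mean below 60% and not all replicates reaching 60%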;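 further: luciferase light reporting Pax8 driven TPO promoter activity; plate controls were median of neutral control wells for no effect and mitoxantrone controls for full effect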
CF NFkB inh: inhibitors of cystic fibrosis induced NF-kB; KKLEB NF-kB-GFP reporter, PAF-induced, GFP fluorescence overnight; inhibition, % at 5 µM; 0.86% of 360,000 active; AID 588850;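 active means at least 50% inhibition at 5 µM, scaled per plate between neutral and stimulator controls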;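 further: PAF is a Pseudomonas aeruginosa culture filtrate used as stimulus; plate controls were PAF-stimulated DMSO wells for no effect and unstimulated DMSO wells for full effect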
KKLEB tox: reduces viability of KKLEB cystic fibrosis airway cells. activity change (cytotoxicity), % at 5 µM. 0.36% of 360,000 active. AID 602141. KKLEB CF airway cells viability, ATPlite luminescence, overnight; stronger effect = lower value; cells stimulated with P. aeruginosa culture filtrate;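 active means corrected activity change at or below -50% at 5 µM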
LGR2 antag: blocks bursicon-induced cAMP signaling via Drosophila LGR2. HEK293 LGR2, CRE-luciferase, bursicon-stimulated, 4 h. inhibition, % at 9.99 µM. 0.35% of 380,000 active;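 active means drop in luminescence signal, shown as inhibition above about 50% in the replicate tests, limit read from the data, passing the limit was not always enough; inconclusive means probably only some replicates passing the limit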;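 further: agonist challenge used bursicon conditioned medium at about half maximal strength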
EWS-Fli inh: inhibitors of EWS/Fli oncoprotein transcriptional activity; A673 NR0B1-luciferase reporter, viability-normalised; inhibition, % at 12.6 µM; 0.67% of 350,000 active;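 active means mean inhibition of at least 50% after viability correction, with every replicate also passing that limit; inconclusive means mean reaches 50% but only one of two replicates passes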;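 further: firefly luciferase signal divided by Alamar Blue viability fluorescence both relative to DMSO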
Numbers without * were called inactive; ? = inconclusive; . = no result given; ! = repeats disagree. Sampled rows, rich in hits. Any-hit rate of the full collection: about 2%.

SMILES	Shn3 inh set2	PAX8 inh HTS	CF NFkB inh	KKLEB tox	LGR2 antag	EWS-Fli inh
CN[C@H]1CCc2cc(OC)c(OC)c(OC)c2-c2ccc(N(C)CC(OC)OC)c(=O)cc21	19	?	8	-3	2	43
Cc1cn([C@H]2C[C@H](O)[C@@H](/C=C/C(=O)NCc3cccc4ccccc34)O2)c(=O)[nH]c1=O	-19	17	81*	-52*	-1	-2
COCCCn1c(-c2ccc(S(=O)(=O)N3CCOCC3)cc2)csc1=Nc1ccccc1	91*	-2	-15	0	9	.
C[C@@H]1CCCCO[C@@H](CN(C)Cc2ccncc2)[C@@H](C)CN([C@H](C)CO)C(=O)c2cc(NC(=O)Nc3ccccc3)ccc2O1	.	-13	.	.	-14	.
COc1ccc(OC)c2sc(NC(=O)CCS(=O)(=O)c3ccccc3)nc12	17	14	50	-55*	-12	0
COc1cc(/C=N\NC(=O)c2ccc(-c3ccccc3)cc2)cc(Br)c1O	13	33	65*	-1	-6	.
C[C@@H]1CN([C@@H](C)CO)C(=O)Cc2cc(NS(=O)(=O)c3ccc(F)cc3)ccc2O[C@H]1CN(C)Cc1ccc(Oc2ccccc2)cc1	.	86*	.	.	-8	17
Cc1noc(C)c1NC(=O)Nc1ccc2c(c1)C(=O)N([C@H](C)CO)C[C@H](C)[C@H](CN(C)C(=O)NC1CCCCC1)O2	.	.	.	.	10	-14
COC(=O)C[C@H]1CC[C@@H]2[C@H](COc3ccc(NC(=O)Nc4cccc(F)c4)cc3C(=O)N2C)O1	.	2	.	.	-2	1
COC(=O)c1c(-c2cccc3ccccc23)csc1NC(=O)Cc1ccc(OC)c(OC)c1	87*	.	26	-5	.	.
CC(C)C[C@H]1CN=C(N(C)C)N1CC1CCCCCC1	87*	-18	-2	13	5	8
CCCC(=O)NC(NC(=S)Nc1ccc(S(N)(=O)=O)cc1)C(Cl)(Cl)Cl (stereo unspecified)	10	.	14	12	5	.
COc1ccc(S(=O)(=O)N(C)C[C@@H]2Oc3ccc(NS(=O)(=O)c4cn(C)cn4)cc3CC(=O)N([C@H](C)CO)C[C@H]2C)cc1	.	-9	.	.	-8	-13
CC1CCC(C(C)C)C(OC(=O)CSc2nccc(=O)[nH]2)C1 (stereo unspecified)	-19	.	10	5	.	.
O=C(O)CCNc1ccc(NCCC(=O)O)c2c1C(=O)c1ccccc1C2=O	10	40	-36	7	11	3
C[C@@H]1CCCCO[C@@H](CN(C)S(=O)(=O)c2ccc(Cl)cc2)[C@H](C)CN([C@H](C)CO)C(=O)c2cc(NC(=O)Nc3ccc(C(F)(F)F)cc3)ccc2O1	.	70*	.	.	23	-1
COc1cc(NC(=O)c2cccc3c(-c4cccnc4)coc23)cc(OC)c1OC	?	44	10	-14	86*	-4
O=C(NC1CCCC1)[C@@H]1[C@@H](CO)[C@@H]2Cn3c(ccc(-c4cccnc4)c3=O)[C@@H]2N1CCc1ccccc1	.	-1	.	.	-5	3
CN1CCN(c2ccc(NC(=O)c3ccc([N+](=O)[O-])o3)cc2Cl)CC1	90*	82*	80*	0	-41	30
CCCCCCCCOC(=O)c1cc([N+](=O)[O-])c(Sc2ncnc3nc[nH]c23)c([N+](=O)[O-])c1	99*	25	2	-9	.	39
O=C(Nc1cccc(F)c1)N1CCCCN2[C@H](CO)[C@H](c3ccc(-c4ccccc4F)cc3)[C@H]2C1	.	?	.	.	12	59*
C[C@@H]1CCCCO[C@@H](CN(C)Cc2ccc(C(F)(F)F)cc2)[C@H](C)CN([C@H](C)CO)C(=O)c2cc(NC(=O)c3ccccc3)ccc2O1	.	91*	.	.	-4	22
COCc1nnc(NC(=O)CCS(=O)(=O)c2ccccc2)s1	-4	66*	10	2	14	-9
O=C1[C@@H]2Cc3c([nH]c4ccccc34)C(c3cccc(Br)c3)N2C(=O)CN1C1CCN(Cc2ccccc2)CC1 (stereo partly specified)	26	91*	17	-12	-1	20
COc1ccc(-n2ncc(Cl)c(Cl)c2=O)cc1	98*	105*	89*	-78*	106*	55*
SMILES	Shn3 inh set2	PAX8 inh HTS	CF NFkB inh	KKLEB tox	LGR2 antag	EWS-Fli inh
O=C(C[C@@H]1C[C@H]2c3cc(NS(=O)(=O)c4ccccc4)ccc3O[C@H]2[C@H](CO)O1)NC1CCCCC1	.	15	.	.	4	2
CC1(C(=O)NCc2cccc(C(F)(F)F)c2)CCN1Cc1cc2ccccc2o1 (stereo unspecified)	-2	12	-8	-7	22	4
O=S1(=O)C=C(Sc2nc3cc(Cl)ccc3o2)c2ccccc21	100*	.	88*	-100*	.	.
Cc1cc(C)c(O)c(C(=O)CC2CC(=O)NC(=O)C2)c1	.	.	.	.	65*	4
C[C@@H]1CCCCO[C@@H](CN(C)Cc2ccc3c(c2)OCO3)[C@H](C)CN([C@@H](C)CO)C(=O)c2cc(NC(=O)Nc3ccc(F)cc3)ccc2O1	.	4	.	.	4	-6
N/C(=N\OC(=O)c1cccc(Cl)c1)c1ccccn1	20	13	-39	-4	73*	.
C[C@@H]1CN([C@H](C)CO)C(=O)c2cc(NC(=O)c3ccccc3)ccc2O[C@@H](C)CCCCO[C@H]1CN(C)C(=O)c1ccccc1	.	1	.	.	-2	.
Cc1cccc(C(=O)OCC(=O)NCc2cccs2)c1	-3	0	-4	5	.	6
O=C(NC1CCCCC1)N1C[C@@H]2N[C@H](C1)C2c1ccc(-c2cccc(F)c2)cc1 (stereo partly specified)	.	63*!	.	.	-5	-8
C[C@H](CO)N1C[C@H](C)[C@H](CN(C)S(C)(=O)=O)Oc2cc(-c3ccc(F)cc3)ccc2S1(=O)=O	.	-15	.	.	25	7
COc1ccccc1C(=O)Nc1ccc2c(c1)nc(CCNC(C)=O)n2C	-24	.	-4	7	-17	.
COc1ccc(-c2cn3ccccc3n2)cc1	.	-12	-20	-24	25	15
COc1cc(/C=C2\CC/C(=C\c3cc(OC)c(O)c(OC)c3)C2=O)cc(OC)c1O	34	88*	62*	-44	.	28
C[C@@H](c1ccccc1)N1C[C@H]2CCCN2c2cc(Br)ccc2S1(=O)=O	5	36	20	-10	-4	63*
C=C1CC2(CC(c3ccccc3)OC(c3ccccc3)C2)OC1=O (stereo unspecified)	97*	0	78*	-66*	-9	48
O=C(C[C@H]1CC[C@H]2[C@@H](COC[C@@H](O)CN2Cc2ccccc2F)O1)N[C@@H]1CCN(Cc2ccccc2)C1	.	32	.	.	1	6
Cc1ccc(S(=O)(=O)Nc2ccc3c(c2)C(=O)N([C@H](C)CO)C[C@H](C)[C@@H](CN(C)C(=O)NC(C)C)OCCCC[C@H](C)O3)cc1	.	3	.	.	-1	-5
O=C(c1ccccc1)N1CC(=O)N2[C@@H](CO)[C@@H](c3ccc(C#CCC4CCCC4)cc3)[C@@H]2C1	.	.	.	.	3	.
O=C1/C(=C\c2ccccc2)SC(=S)N1CCC(=O)N1CCCCC1CCO (stereo unspecified)	-74	48	3	15	2	.
COc1ccc(/C=N/n2cnc3c([nH]c4ccc(F)cc43)c2=O)cc1CN1CCCC1	-8	11	6	0	6	57*
Cc1ccc(C(=O)Nc2cccc(C(F)(F)F)c2)cc1Nc1ncnc2nc[nH]c12	51	39	69*	8	11	6
COC(=O)c1ccc(C(=O)N(Cc2ccccc2)c2ccccc2)cc1	13	6	13	3	6	.
